9 sequences from PMC8384837, “Expanding the binding specificity for RNA recognition by a PUF domain” can be followed below.

Test in all cases: yeast three-hybrid, YBZ-1, SC-Leu-His + 0.5 mM 3-AT, 4 days
What all share (details): tags: N-Gal4 AD-HA kept; label: inside an RPR1-promoter hybrid RNA with tandem MS2 sites; ssRNA

One assay concerns the target PUM1 PUF domain R4-WFS (Homo sapiens, UniProt Q14671 828-1176, N971W;H972F;Q975S). Put shortly:
(§1)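 The interaction score is the log change in variant frequency from input to selection. Scores were computed in log2 with a pseudocount of 1 for absent variants, using Illumina sequencing of PCR-amplified repeat regions. The input came from four days on SC-Leu and the selection from four days on SC-Leu-His + 0.5 mM 3-AT. The cells were strain YBZ-1 (LexA–MS2 coat fusion, HIS3 reporter) co-expressing Pumilio-1 PUF domain libraries and matching RNA elements from a centromeric plasmid.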

Another assay has as its target PUM1 PUF domain R4-GNH (Homo sapiens, UniProt Q14671 828-1176, N971G;H972N;Q975H). Summed up:
as §1

The target in the next assay is PUM1 PUF domain R5-RPC (Homo sapiens, UniProt Q14671 828-1176, C1007R;R1008P;Q1011C). Put shortly:
as §1

The next assay addresses PUM1 PUF domain R8-KWV (Homo sapiens, UniProt Q14671 828-1176, N1122K;Y1123W;Q1126V). Summed up:
as §1

The next assay has as its target PUM1 PUF domain R3-GYV (Homo sapiens, UniProt Q14671 828-1176, C935G;R936Y;Q939V). Put shortly:
as §1

For a further assay, the target named is T1, PUM1 PUF domain R6-MFS (Homo sapiens, UniProt Q14671 828-1176, N1043M;Y1044F;Q1047S).
T1 sequence: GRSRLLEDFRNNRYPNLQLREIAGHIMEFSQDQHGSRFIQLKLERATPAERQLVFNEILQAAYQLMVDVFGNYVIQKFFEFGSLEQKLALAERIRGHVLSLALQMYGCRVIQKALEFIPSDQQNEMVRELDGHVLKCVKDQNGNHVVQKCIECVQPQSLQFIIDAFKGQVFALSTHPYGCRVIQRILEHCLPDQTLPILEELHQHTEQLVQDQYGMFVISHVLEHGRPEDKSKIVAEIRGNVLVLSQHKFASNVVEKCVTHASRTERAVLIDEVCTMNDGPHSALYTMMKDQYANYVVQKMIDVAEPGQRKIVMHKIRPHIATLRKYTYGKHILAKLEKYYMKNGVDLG
Summed up: as §1

A further assay deals with PUM1 PUF domain R8-HYR (Homo sapiens, UniProt Q14671 828-1176, N1122H;Q1126R). Summed up:
as §1

In another assay the target is PUM1 PUF domain R4-APN (Homo sapiens, UniProt Q14671 828-1176, N971A;H972P;Q975N). Put shortly:
as §1

For another assay, the target named is PUM1 PUF domain R1-KMR (Homo sapiens, UniProt Q14671 828-1176, S863K;R864M;Q867R). Put shortly:
as §1

A further assay has as its target PUM1 PUF domain R7-RCK (Homo sapiens, UniProt Q14671 828-1176, S1079R;N1080C;E1083K). Summed up: as §1

As to “GGCUAGAACUAGUGGAUCCCCCGGCGCCCGGCGGCUCGAGCCCGGGUAAGUGUAUAUAGUCUGCAUGCCGCCGGGCGCCAUGCCUGCAGGUCGACUCUAGAAAACAUG”, the results for the binding signal in the assay with PUM1 PUF domain R4-WFS and in the assay with PUM1 PUF domain R4-GNH were 3.06 log2 enrichment (interaction score) and 3.07 log2 enrichment (interaction score), respectively. Take “GGCUAGAACUAGUGGAUCCCCCGGCGCCCGGCGGCUCGAGCCCGGGUAAGUGUCAAUAGUCUGCAUGCCGCCGGGCGCCAUGCCUGCAGGUCGACUCUAGAAAACAUG”: the binding signal with PUM1 PUF domain R5-RPC is 1.49 log2 enrichment (interaction score). Consider “GGCUAGAACUAGUGGAUCCCCCGGCGCCCGGCGGCUCGAGCCCGGGUAAGCGUAAAUAGUCUGCAUGCCGCCGGGCGCCAUGCCUGCAGGUCGACUCUAGAAAACAUG”, for which the binding signal with PUM1 PUF domain R8-KWV is 5.88 log2 enrichment (interaction score). In the case of “GGCUAGAACUAGUGGAUCCCCCGGCGCCCGGCGGCUCGAGCCCGGGUAAGUGUAAAUAGUCUGCAUGCCGCCGGGCGCCAUGCCUGCAGGUCGACUCUAGAAAACAUG”, the binding signal with PUM1 PUF domain R3-GYV is 3.26 log2 enrichment (interaction score); with PUM1 PUF domain R6-MFS, 3 log2 enrichment (interaction score); with PUM1 PUF domain R8-HYR, 2.29 log2 enrichment (interaction score); with PUM1 PUF domain R8-KWV it was 5.94 log2 enrichment (interaction score); with PUM1 PUF domain R4-APN, 4.29 log2 enrichment (interaction score).

On to “GGCUAGAACUAGUGGAUCCCCCGGCGCCCGGCGGCUCGAGCCCGGGUAAGUGUAAAUUGUCUGCAUGCCGCCGGGCGCCAUGCCUGCAGGUCGACUCUAGAAAACAUG”, for which the binding signal in the assay with PUM1 PUF domain R1-KMR is 6.29 log2 enrichment (interaction score). As to “GGCUAGAACUAGUGGAUCCCCCGGCGCCCGGCGGCUCGAGCCCGGGUAAGUCUAAAUAGUCUGCAUGCCGCCGGGCGCCAUGCCUGCAGGUCGACUCUAGAAAACAUG”, the binding signal with PUM1 PUF domain R7-RCK is 4.15 log2 enrichment (interaction score). As for “GGCUAGAACUAGUGGAUCCCCCGGCGCCCGGCGGCUCGAGCCCGGGUAAGUGUUAAUAGUCUGCAUGCCGCCGGGCGCCAUGCCUGCAGGUCGACUCUAGAAAACAUG”, the binding signal in the assay with PUM1 PUF domain R5-RPC is 2.17 log2 enrichment (interaction score).

For the sequence “GGCUAGAACUAGUGGAUCCCCCGGCGCCCGGCGGCUCGAGCCCGGGUAAGUGUACAUAGUCUGCAUGCCGCCGGGCGCCAUGCCUGCAGGUCGACUCUAGAAAACAUG”, in the assay with PUM1 PUF domain R4-APN, the binding signal is 1.7 log2 enrichment (interaction score). With “GGCUAGAACUAGUGGAUCCCCCGGCGCCCGGCGGCUCGAGCCCGGGUAAGUAUAAAUAGUCUGCAUGCCGCCGGGCGCCAUGCCUGCAGGUCGACUCUAGAAAACAUG”, in the assay with PUM1 PUF domain R7-RCK, the binding signal was 2.31 log2 enrichment (interaction score).
